# Measured values: the supplement of paper PMC7801607
# System: Plasmodium berghei ANKA liver stage in HepG2-A16-CD81
# Assay: % inhibition of liver stage parasite viability (luciferase); higher = more inhibition
# Details: 5 µM; 48 h
# Experimental: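 Single-concentration screen of the MMV Pandemic Response Box. P. falciparum NF54 asexual blood stages: pLDH assay, 72 h at 37 °C, 2 and 20 µM, n=2. Stage IV/V gametocytes (NF54): luciferase reporter (NF54-Pfs16-GFP-Luc, 48 h), ATP bioluminescence (24 h) and PrestoBlue (48 h) at 1 and 5 µM, n=1. P. berghei liver stage (luciferase in HepG2-A16-CD81, 48 h post infection) at 5 µM, n=4. All normalised to DMSO and kill controls as % inhibition.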
row,Structure (SMILES),% inhibition of liver stage parasite viability [%]
1,OB1OCc2cc(Cl)ccc21,23.6
2,CC(C)Cn1c(=O)n(C)c(=O)c2c(-c3cncn3C)n(Cc3cccc4ccccc34)nc21,-8.38
3,Cc1ccc(Oc2ccccc2-c2csc(NC3=NCCCN3)n2)c(C)c1,57.6
4,O=C(O)c1ccc(-n2nc(-c3ccccc3O)nc2-c2ccccc2O)cc1,18.6
5,COc1nc2ccc(Br)cc2cc1[C@@H](c1ccccc1)[C@@](O)(CCN(C)C)c1cccc2ccccc12,31.1
6,O=C(O)COc1cccc2c1CC[C@](O)(COC(=O)N(c1ccccc1)c1ccccc1)C2,13.6
7,CN1CCN(c2ccc3[nH]c(-c4ccc5[nH]c(-c6ccc(O)cc6)nc5c4)nc3c2)CC1,-6.69
8,CCC(C)(C)c1ccc(CC(C)CN2C[C@@H](C)O[C@@H](C)C2)cc1 (stereo not given in full),40.5
9,Cc1c(N)cccc1Cn1ccc(OCCc2cccs2)cc1=O,17
10,CN(C(=O)C1(c2ccc(Cl)cc2)CCC1)c1ccccc1,3.18
11,Nc1nc(C(F)(F)F)cc2c1[nH]c(=O)n2Cc1ccccc1,-12.1
12,CC(C)(C)NC(=O)[C@@H]1C[C@@H]2CCCC[C@@H]2CN1C[C@@H](O)[C@H](Cc1ccccc1)NC(=O)[C@H](CC(N)=O)NC(=O)c1ccc2ccccc2n1,26.6
13,O=C1C=C(c2ccccc2)S(=O)(=O)c2ccccc21,30.4
14,CC[C@H]1OC(=O)[C@H](C)[C@@H](O[C@H]2C[C@@](C)(OC)[C@@H](O)[C@H](C)O2)[C@H](C)[C@@H](O[C@@H]2O[C@H](C)C[C@H](N(C)C)[C@H]2O)[C@](C)(O)C[C@@H](C)C(=O)[C@H](C)[C@@H](O)[C@]1(C)O,34
15,Cc1oncc1C(=O)Nc1ccc(C(F)(F)F)cc1,-59.9
16,CCc1cc(Cc2cnc(N)nc2N)cc2c1N(C)CCC2C (stereo not given),7.3
17,COC(=O)Nc1nc2c(C)cccc2[nH]1,3.06
18,CC1(C)[C@H](C(=O)O)N2C(=O)C[C@H]2S1(=O)=O,20.3
19,CCNC(=O)Nc1cn2c(-c3ncc(CC)cn3)cc(-c3cccnc3)cc2n1,4.97
20,Cc1cc(NS(=O)(=O)c2ccc(-c3ccc(F)cc3F)cc2)no1,43.5

row,Structure (SMILES),% inhibition of liver stage parasite viability [%]
1,N#C/C(=C1/SC[C@H](c2ccc(Cl)cc2Cl)S1)n1ccnc1,24
2,CC(C)Nc1nc2cc(Cl)c(Cl)cc2n1[C@H]1O[C@@H](CO)[C@H](O)[C@@H]1O,12.5
3,C(=C\c1nc2ccccc2[nH]1)/c1ccc2c(c1)OCO2,-23.6
4,CC(=O)N1CCN(c2ccc(OCC3COC(Cn4ccnc4)(c4ccc(Cl)cc4Cl)O3)cc2)CC1 (stereo not given),16.4
5,C[C@H](c1cccc2ccccc12)N(C)Cc1ccccc1,19.1
6,CN(C/C=C/C#CC(C)(C)C)Cc1cccc2ccccc12,29.1
7,CCOC(=O)Nc1cc(NC(C)CC(C)CN(CC)CC)c2nc(-c3ccccc3)c(-c3ccccc3)nc2n1 (stereo not given),55.5
8,O=C(/C=C/n1cnc(-c2cc(C(F)(F)F)cc(C(F)(F)F)c2)n1)NNc1cnccn1,11.6
9,CCc1cc(O)c(Oc2cccnc2N)cc1F,18.6
10,NCc1ccc(S(N)(=O)=O)cc1,19.8
11,O=C(Nc1ccc(Cl)c(C(F)(F)F)c1)C(CCCl)C(=O)Nc1ccc(Cl)c(C(F)(F)F)c1,11.8
12,CC[C@@H]1C(=O)OC[C@@H]1Cc1cncn1C,-7.29
13,O=c1ccc2ncc(=O)n3c2n1CC3CN1CCC(NCc2cc3c(cn2)OCCC3)CC1 (stereo not given),23.7
14,Cc1c(OCC(F)(F)F)ccnc1CS(=O)c1nc2ccccc2[nH]1 (stereo not given),-23.2
15,CC(C)c1cc2c(cc1S(=O)(=O)O)[C@@]1(C)CCC[C@@](C)(C(=O)O)[C@@H]1CC2,38.5
16,O=c1cc(Nc2ccc3ccccc3c2)[nH]c(=O)[nH]1,39.9
17,O=C(c1nc2c(C(F)(F)F)cc(C3CC3)cn2c1Cl)N1CCN([C@H]2CC[C@H](O)CC2)C(=O)C1,16.9
18,CNC(=O)C1O[C@@H](n2cnc3c(NCc4cccc(I)c4)nc(Cl)nc32)[C@H](O)[C@@H]1O (stereo not given in full),19.8
19,CCCCc1ccc(S(=O)(=O)Nc2cc(C)on2)cc1,40.7
20,O=C(O)c1ccc(-c2ccc(O[C@H]3O[C@H](CO)[C@@H](O)[C@H](O)[C@@H]3O)cc2)cc1,29.4
